Compounds with a hit are over-represented: about 1.9% of the library has one in this group of screens.
PLCb3 inh: inhibitors of human phospholipase C beta3. Q01970. Purified PLC-beta3, fluorogenic substrate, fluorescence. inhibition, % at 12.2 µM. 370,000 tested, 0.18% active. AID 720704; in the data active = inhibition above about 11%;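 also: 0% = median of compound wells on plate and 100% = full blocker control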
MsrA inhibitor: inhibitors of bovine MsrA. 360,000 tested, 0.75% active. purified bovine MsrA, absorbance read-out. inhibition, % at 15.5 µM; in the data active = inhibition above about 4.5%;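 also: 0% = vehicle wells with enzyme and 100% = reference inhibitor wells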
PLC-gamma1 inh: PLC-gamma1 (human) inhibition, primary screen; purified PLC-gamma1, fluorogenic substrate, fluorescence; P19174; 370,000 tested, 0.84% active; inhibition, % at 12.2 µM; in the data active = inhibition above about 9.5%
Target sequence (P19174 whole entry, looked up): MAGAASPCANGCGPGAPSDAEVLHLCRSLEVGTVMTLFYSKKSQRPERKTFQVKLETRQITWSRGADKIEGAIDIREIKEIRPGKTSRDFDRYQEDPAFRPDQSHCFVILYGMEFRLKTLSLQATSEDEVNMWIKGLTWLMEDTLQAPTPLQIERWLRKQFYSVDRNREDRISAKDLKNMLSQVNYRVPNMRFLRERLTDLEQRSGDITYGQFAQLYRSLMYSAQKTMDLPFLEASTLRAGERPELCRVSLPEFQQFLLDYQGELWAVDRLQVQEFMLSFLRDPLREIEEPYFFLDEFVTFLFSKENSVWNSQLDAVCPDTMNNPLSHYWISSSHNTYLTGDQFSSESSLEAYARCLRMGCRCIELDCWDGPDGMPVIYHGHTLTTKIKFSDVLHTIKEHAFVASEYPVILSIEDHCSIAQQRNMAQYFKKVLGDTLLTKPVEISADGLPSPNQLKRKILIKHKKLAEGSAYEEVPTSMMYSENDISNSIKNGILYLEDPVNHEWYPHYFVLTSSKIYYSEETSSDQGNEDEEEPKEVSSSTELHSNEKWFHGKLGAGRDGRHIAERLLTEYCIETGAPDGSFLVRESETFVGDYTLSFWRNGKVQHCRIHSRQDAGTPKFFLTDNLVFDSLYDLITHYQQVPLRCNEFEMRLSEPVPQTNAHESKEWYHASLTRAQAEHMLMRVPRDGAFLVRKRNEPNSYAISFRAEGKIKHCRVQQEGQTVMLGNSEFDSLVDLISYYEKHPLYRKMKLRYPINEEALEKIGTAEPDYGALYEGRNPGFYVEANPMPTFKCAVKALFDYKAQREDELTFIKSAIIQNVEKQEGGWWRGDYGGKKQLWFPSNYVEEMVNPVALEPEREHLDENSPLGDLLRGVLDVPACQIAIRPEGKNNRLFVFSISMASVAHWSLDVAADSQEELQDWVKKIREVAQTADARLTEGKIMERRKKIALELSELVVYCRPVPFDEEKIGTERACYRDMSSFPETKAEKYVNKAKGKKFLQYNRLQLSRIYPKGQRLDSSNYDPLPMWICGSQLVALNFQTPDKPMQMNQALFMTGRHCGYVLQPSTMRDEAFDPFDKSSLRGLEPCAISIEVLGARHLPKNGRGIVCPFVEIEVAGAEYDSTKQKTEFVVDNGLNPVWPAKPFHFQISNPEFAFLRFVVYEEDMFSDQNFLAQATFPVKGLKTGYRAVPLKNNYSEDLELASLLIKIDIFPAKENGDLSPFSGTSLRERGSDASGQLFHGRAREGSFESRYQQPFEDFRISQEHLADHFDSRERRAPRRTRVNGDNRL
MsrA act: activates bovine MsrA enzyme; purified bovine MsrA, absorbance read-out; activation, % at 10.6 µM; 360,000 tested, 0.3% active; AID 602163; in the data active = activation above about 7.5%;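 also: 0% = vehicle and 100% = reference activator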
MsrA activ conf: confirmation of bovine methionine sulfoxide reductase A activators; shares compounds with MsrA act; activation, % at 10.6 µM; 1,000 tested, 12% active; AID 602270; purified bovine MsrA, absorbance read-out; in the data active = activation above about 4%;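 also: enzyme coupled to thioredoxin and thioredoxin reductase with NADPH; 0% = vehicle wells and 100% = reference activator wells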
* hit, by the source's call; nt = no result given.

SMILES | PLCb3 inh | MsrA inhibitor | PLC-gamma1 inh | MsrA act | MsrA activ conf
CN(C)c1ccc(N=Nc2ccc(C(=O)O)cc2)cc1 | -14.1 | -0.2 | -4.9 | -0.7 | nt
CC(Oc1cccc(Cl)c1)C(=O)Nc1cc(S(=O)(=O)N2CCOCC2)ccc1N1CCCC1 (stereo unspecified) | 1.7 | -0.9 | 0.9 | -4.1 | nt
CSc1ccc(OC2(C)CCN(Cc3ccc(-c4ccccn4)cc3)C2)cc1 (stereo unspecified) | -0.9 | -1.1 | -0.5 | -0.7 | nt
O=C(N/N=C/c1cccs1)C1COc2ccccc2O1 (stereo unspecified) | 1.0 | 0.7 | 4.8 | 8.6* | -1.9
O=C(NCC1CCCO1)c1cc2n(n1)C(C(F)(F)F)CC(c1ccc(Br)cc1)N2 (stereo unspecified) | -1.2 | 1.5 | -4.2 | 10.9* | -0.5
Cc1nnc(N/N=C/c2ccccc2O)n1N | 2.0 | -0.2 | 8.1 | 8.8* | -1.4
O=C(CC1S/C(=N/N=C/c2c[nH]c3ccccc23)NC1=O)Nc1ccccc1 (stereo unspecified) | -18.1 | 3.9 | -3.6 | -6.5 | nt
Cc1ccc(S(=O)(=O)CC(=O)Nc2nc(-c3ccccc3)cs2)cc1 | 3.0 | 0.1 | 3.8 | -8.8 | nt
CSc1ncccc1C(=O)OCn1nnc2ccccc2c1=O | 5.6 | 0.9 | 4.5 | -0.7 | nt
CC(=O)c1sc(Nc2nc3ccc(F)cc3s2)nc1C | -399.8 | -0.2 | -335.6 | 7.8* | -0.8
O=C(O)c1cccc(Cn2c(Cl)c(/C=N/NC(=O)c3cccc(O)c3)sc2=O)c1 | -13.3 | 4.3 | -3.3 | -10.9 | nt
Nc1ncnc2c1ncn2[C@@H]1O[C@H](CNCc2ccc(OCc3ccccc3)cc2)[C@@H](O)[C@H]1O | 0.7 | 1.5 | 1.5 | 7.7* | 4.3*
CCN1CCN(C2=C(NS(=O)(=O)c3ccccc3)C(=O)c3ccccc3C2=O)CC1 | -7.8 | -0.1 | -3.4 | 6.5 | nt
COC(=O)[C@@H]1C[C@@]2(c3ccccc3)c3ccccc3N(S(=O)(=O)c3ccccc3)[C@H]2N1C(=O)CNC/C=C(\C)CCC=C(C)C | -1.3 | nt | 0.3 | nt | nt
CN(C(=O)COC(=O)C1CCN(S(=O)(=O)c2ccc(Cl)cc2)CC1)C1CCS(=O)(=O)C1 (stereo unspecified) | 4.3 | 0.0 | 2.5 | 0.1 | nt
c1ccc(-[n+]2nc(Nc3cccc4ccccc34)sc2-c2c3ccccc3cc3ccccc23)cc1 | nt | nt | nt | -3.3 | nt
COc1ccc(N2C(=O)c3n[nH]c(C(C)C)c3C2c2ccc(F)cc2)cc1 (stereo unspecified) | -2.3 | -0.9 | 0.7 | nt | nt
NC(=O)c1ncn([C@@H]2O[C@H](C(=O)N3CCN(Cc4ccccn4)CC3)[C@@H](O)[C@H]2O)n1 | 5.9 | -0.6 | 2.2 | nt | nt
O=C(N/C(=C/c1ccccc1)C(=O)N1CCOCC1)c1ccc([N+](=O)[O-])cc1 | 0.6 | 0.8 | 1.9 | -2.7 | nt
CCC(=O)N1CCCC(C)(C(=O)Nc2ccc(OC(F)F)cc2)C1 (stereo unspecified) | 2.0 | -0.1 | 9.4 | 0.9 | nt
O=C(c1cccc([N+](=O)[O-])c1)c1cc2ccccc2o1 | 1.9 | 0.7 | -1.7 | 8.8* | 0.2
CCN1CCN(C(=O)c2ccc3c(=O)n(C4CCCC4)c(=S)[nH]c3c2)CC1 | -0.5 | 1.0 | 5.6 | 8.8* | 0.2
COC(=O)C[C@@H]1CC[C@H]2[C@@H](COc3ccc(NC(=O)Nc4ccc(C)cc4)cc3C(=O)N2C)O1 | 5.1 | nt | 5.6 | nt | nt
S=c1[nH]ccc2ccccc12 | -1.4 | 0.8 | -1.3 | 9.8* | 2.2
COc1ccc(S(=O)(=O)N2CCCCCC2)cc1C(=O)N1CCN(c2ccc(F)cc2)CC1 | -6.7 | 0.7 | -0.2 | -3.0 | nt
SMILES | PLCb3 inh | MsrA inhibitor | PLC-gamma1 inh | MsrA act | MsrA activ conf
CC(C)COC(=O)c1ccc(N2C(=O)c3ccccc3C2=O)cc1 | 1.1 | -1.3 | 2.2 | 7.9* | 5.5*
CC(C(=O)N1CCCCC1)n1ncn2cccc2c1=O (stereo unspecified) | -0.7 | -0.1 | 1.9 | 19.8* | -0.1
CCCC/C=C1/C(c2ccccc2)N(Cc2ccc(OC)cc2OC)C2=NC(c3ccccc3)CC(=O)N21 (stereo unspecified) | 1.0 | nt | -0.8 | nt | nt
CCN(CC(=O)Nc1ccc(NC(C)=O)cc1)C(=O)c1cccc(S(=O)(=O)N2CCc3ccccc3C2)c1 | 3.2 | 0.4 | -1.4 | -0.4 | nt
CC(Sc1nnc(-c2ccco2)n1C)C(=O)NC1CCCC1 (stereo unspecified) | -4.4 | 0.4 | -0.3 | 16.7* | -2.8
COc1ccc(NS(=O)(=O)c2cc(NC(=O)c3ccc(F)cc3)ccc2OC)cc1 | 0.3 | -0.8 | -0.7 | 9.7* | -0.5
CC1=C(C(N)=O)C(c2ccc(Cl)c(Cl)c2)n2ncnc2N1 (stereo unspecified) | -4.0 | 0.5 | -1.5 | 7.9* | -0.9
C(=Nc1ccc(N2CCOCC2)cc1)c1c[nH]c2ccccc12 | -29.2 | 0.2 | -25.6 | 11.6* | 0.0
Cc1cc(=O)[nH]c(N2CCN(c3ccc(Cl)cc3)CC2)n1 | -1.5 | -0.5 | 7.2 | 1.2 | nt
COc1ccc(-c2c(C)nn3c(N4CCN(Cc5ccccc5)CC4)cc(C)nc23)cc1OC | -4.8 | -0.4 | -1.4 | 8.3* | 0.1
CC(=O)N1CCN(c2ccc(N3CCN(Cc4ccccc4)[C@H](C)C3)c(C)c2)[C@@H](C)C1 | 2.7 | -1.1 | 7.0 | nt | nt
COc1ccc(S(=O)(=O)N2CCC(C(=O)N3CCOCC3)CC2)cc1Cl | 5.2 | -0.3 | 0.9 | 8.0* | -3.2
COC(=O)[C@H](NC(=O)c1cc(-c2ccccc2)nc2ccccc12)c1ccccc1 | -3.5 | 0.9 | 4.3 | 9.4* | -0.2
Cc1ccc(OCC(=O)Nc2cc(-c3nn4c(C)nnc4s3)ccc2C)cc1 | -3.0 | 1.1 | -1.2 | 9.7* | -0.9
CCC(=NNS(=O)(=O)c1ccc(C)cc1)c1ccc(OC)c(C)c1 | 1.9 | 0.9 | 0.2 | -1.2 | nt
CC(NC(=O)c1ccc(CS(=O)(=O)c2ccc(Cl)cc2)o1)c1ccc2c(c1)OCCO2 (stereo unspecified) | -0.1 | -0.5 | 0.4 | 8.6* | -2.0
COc1ccc(S(=O)(=O)N2CCN(Cc3ccc4c(c3)OCO4)CC2)cc1F | -7.9 | 1.4 | 0.2 | -3.6 | nt
CCCCc1c(-c2ccccc2OC)ncn1Cc1cccc(OC)c1 | -1.6 | 0.2 | -3.5 | nt | nt
COc1cccc(/C=C2/SC(=O)N(C)C2=O)c1OCc1ccc(C(=O)O)cc1 | -45.2 | 2.8 | -36.7 | -5.7 | nt
O=C(COc1ccc2cc(Br)ccc2c1)N1CCOCC1 | -9.4 | -0.8 | 1.1 | 13.1* | -3.8
CN(C)S(=O)(=O)c1ccc(Cl)c(NC(=O)COC(=O)CNS(=O)(=O)c2c(F)cccc2F)c1 | -6.7 | -0.5 | -0.1 | 8.8* | 0.7
COCCn1nnnc1CN1CCN(c2cccc(C(F)(F)F)c2)CC1 | -0.4 | -1.0 | 0.3 | 8.4* | 1.2
CCOC(=O)c1csc(-c2snnc2C)n1 | -7.6 | 0.3 | 2.7 | 8.0* | -4.7
Cc1ccc(NC(=O)CN(C)C(=O)c2cccc(S(=O)(=O)N3CCc4ccccc4C3)c2)cc1 | 4.4 | -0.4 | 0.3 | 10.3* | 0.3
CC1COc2ccccc2N1C(=O)c1ccc(Cl)cc1 (stereo unspecified) | -1.8 | 0.3 | 0.4 | 9.0* | -4.7
Cn1ncc2c(=O)n(CC(=O)NC34CC5CC(CC(C5)C3)C4)cnc21 | 3.2 | -0.3 | -0.3 | 9.0* | -2.0

Source: PubChem (The Scripps Research Institute Molecular Screening Center)
